Source: PubChem BioAssay
Sampled rows, rich in hits. Any-hit rate of the full collection: about 12%.
BAZ2B inh: inhibitors of human BAZ2B bromodomain; Q9UIF8; AlphaScreen BAZ2B-H3K14Ac peptide displacement; Potency, µM (top dose mostly 114 µM), without a hit: at the top dose activity change, negative = inhibition, most hits filed as inhibitors; 4.4% of 360,000 active; AID 504333; note: % is set by controls: 0 for no effect and ±100 for the full control effect; nearly all actives have a fitted effect of over 60% in size
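AlphaScreen displacement of biotin-H3(5-23)K14Ac peptide (50 nM final) from BAZ2B (50 nM final) in PBS pH 7.4, 0.01% Tween-20; complex preformed 30 min RT, then compounds (top 110 uM) 30 min RT, beads 20 min dark.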
HP1b chromo inh: HP1-beta chromodomain-methylated histone interaction inhibition; AlphaScreen HP1-beta / biotin-H3K9me3 peptide binding; Potency, µM (series often up to 114 µM), without a hit: at the top dose activity change, negative = inhibition, most hits filed as inhibitors; 0.56% of 390,000 active; note: nearly all actives have a fitted effect of over 70% in size
Target sequence (P83916 whole entry, looked up): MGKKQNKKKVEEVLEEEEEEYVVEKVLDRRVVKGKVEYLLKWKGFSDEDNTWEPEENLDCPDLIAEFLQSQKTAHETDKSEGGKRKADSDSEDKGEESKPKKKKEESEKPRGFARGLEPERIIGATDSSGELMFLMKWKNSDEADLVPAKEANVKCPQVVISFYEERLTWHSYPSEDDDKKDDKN
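AlphaScreen: HP1-beta (50 nM) preformed 30 min with biotin-H3(1-18)K9me3 peptide (50 nM) in PBS pH 7.4, 0.01% Tween-20. Compound added for 30 min at RT, then streptavidin donor/nickel chelate acceptor beads (10 ug/mL) for 30 min.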
PLK1 PBD inh: PLK1 (human) polo-box domain binding inhibition. P53350. Plk1 PBD binding of FITC phosphopeptide, fluorescence polarization. Potency, µM, for inactives: max response, negative = inhibition, most hits filed as inhibitors. 2.8% of 360,000 active; note: series mostly up to about 57 µM; % is set by controls: 0 for no effect and ±100 for the full control effect; nearly all actives have a fitted effect of over 65% in size
G9a inh: blocks human histone lysine methyltransferase G9a | Q96KQ7 | G9a H3K9 monomethylation, AlphaScreen, 2 h | Potency, µM (titrated, usually from 102 µM), inactives show at the top dose activity, negative = inhibition, most hits filed as inhibitors | 8.8% of 350,000 active | AID 504332; note: % is set by controls: 0 for no effect and ±100 for the full control effect; nearly all actives have a fitted effect of over 75% in size
Target sequence (Q96KQ7 913-1193 limits assumed): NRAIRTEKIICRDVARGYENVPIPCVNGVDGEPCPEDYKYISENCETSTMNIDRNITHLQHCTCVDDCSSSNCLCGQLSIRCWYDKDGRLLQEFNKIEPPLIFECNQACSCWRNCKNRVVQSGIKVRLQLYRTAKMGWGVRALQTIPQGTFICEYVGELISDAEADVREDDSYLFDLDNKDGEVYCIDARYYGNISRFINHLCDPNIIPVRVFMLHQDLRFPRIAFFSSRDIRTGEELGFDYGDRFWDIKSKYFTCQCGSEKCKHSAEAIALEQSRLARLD
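AlphaScreen detection with an anti-monomethyl H3K9 antibody quantified product after a 2 h room-temperature reaction containing 500 nM biotinylated H3K9 peptide, 20 µM SAM and 20 nM enzyme, which had been preincubated 15 min with compound.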
Sfp PPTase inh: Sfp phosphopantetheinyl transferase inhibition; Potency, µM, for the others: largest response in the series, negative = inhibition, most hits filed as inhibitors; Biochemical Sfp PPTase activity, qHTS; Q9F4F7; 3.5% of 310,000 active;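 note: the enzyme is Sfp with the accession as filed and its product quenches rhodamine fluorescence; 0% = enzyme reaction without inhibitor and -100% = no enzyme wells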
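Fluorescence-quenching assay with 15 nM Sfp, 5 uM rhodamine-CoA and 12.5 uM BHQ-2-labelled ybbR peptide in pH 7.6 Hepes/MgCl2 buffer. Enzyme was pre-incubated with compound for 15 min at room temperature. Rate was taken from the 30-min fluorescence change (525/598 nm).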
JMJD2A Tudor: inhibitors of human JMJD2A Tudor domain; O75164; AlphaScreen JMJD2A-Tudor / H3K4me3 peptide binding; Potency, µM (top dose mostly 114 µM), inactives show top-dose activity change, negative = inhibition, actives largely listed as inhibitors; 4.4% of 390,000 active; AID 504339; note: % is set by controls: 0 for no effect and ±100 for the full control effect; nearly all actives have a fitted effect of over 50% in size
Numbers without * were called inactive; ? = inconclusive; · = not tested or not shown; ! = a repeat was not active; [ ] = another dose, or the depositor's remark. Calls come from the whole dose curve; as a rule, active = well fitted curve in the direction sought with a large enough effect; inconclusive = small, poorly fitted or top-dose-only effect, or another doubt; inactive = no such curve, though single readings can be large; an effect the other way counts as inactive or inconclusive. Potency is the fitted concentration of half-maximal effect.

SMILES	BAZ2B inh	HP1b chromo inh	PLK1 PBD inh	G9a inh	Sfp PPTase inh	JMJD2A Tudor
COc1ccc(N(Cc2ccccc2)C(=O)c2nc(S(C)(=O)=O)ncc2Cl)cc1	-11.0%	40.3%	·	11.2µM*	·	-13.5%
COc1ccc(OC)c(-c2nc(C(=O)NCCCN3CCOCC3)cc3c2[nH]c2ccccc23)c1	50.1µM*	19.3%	2.9%	3.1%[12.7 µM]	-10.1%	?
CC(OC(=O)c1ccc(C#N)cc1)C(=O)Nc1ccc(Cl)cn1 (stereo not given)	10.1%	17.9%	-10.9%	56.2µM*	·	1.4%
Clc1ccc(C(c2ccccc2)N2CCN(c3ccccn3)CC2)cc1 (stereo not given)	-14.0%	-12.5%	-7.4%	29.0%	-1.5%	-8.4%
COc1ccc(OCC(=O)Nc2ccc3c(c2)nc(CCN2CCN(C)CC2)n3C)cc1	-19.6%	6.1%	23.8µM*	37.0%	17.4%	?
Cc1cccc(Cn2c(C(=O)OC(C)C)cc3c2ccn3C)c1	?	?	-23.5%	?	-15.8%	-16.0%[11.4 µM]
COc1ccc(-c2sc3ccc(OC)cc3c2C#CCCO)cc1	0.4%	45.8%	-5.7%	35.5µM*	-23.2%	-7.0%
Cc1ccc(CNC(=O)CCc2c(C)nc3c4c(C)cc(C)nc4nn3c2C)cc1	-28.1%	43.1%	·	11.1%[59 µM]	·	-9.1%
COc1ccc(-c2cc(C(F)(F)F)nc(SCC(=O)N3CCCCC3)n2)cc1OC	11.2%	46.4%	·	-2.1%[59 µM]	·	6.5%
COc1ccc(CCNC(=O)C23CN(Cc4ccccc4)CC2C(c2ccc([N+](=O)[O-])cc2)=NO3)cc1 (stereo not given)	11.5%	-3.8%	1.1%	?	50.1µM*	-30.5%
C/C(CC1CC2=C(CC1(C)C)C(C)(C)CCC2)=N\NC(N)=S (stereo not given)	-21.3%	?	16.8µM*	31.6µM*	?	-33.7%
O=C(Oc1coc(CSc2ncccn2)cc1=O)c1ccco1	·	42.9%	-11.5%	-6.8%	89.1µM*	-8.4%
O=C(CN1C(=O)NC2(CCCCCC2)C1=O)c1ccc(Cl)cc1	-3.3%	55.7%	2.3%	?	·	10.4%
CN1C(=O)NC(c2ccccc2)C2=C1CN(c1cccc(C(F)(F)F)c1)C2=O (stereo not given)	-3.3%	33.3%	?	50.1µM*	-9.3%	-19.8%[57.1 µM]
COc1cc(CCNC(C)=O)c(C(=O)/C=C/c2cccc(OC)c2OC)cc1OC	·	·	·	·	8.6%	·
CCOc1ccc(-n2c(=O)c3c(C)c(C)sc3n(Cc3ccccc3C)c2=O)cc1	3.5%	11.7%	·	8.5%[59 µM]	·	-11.6%
C/C(=N\Nc1nc(C(C)(C)C)cs1)c1ccccc1	?	1.8%	-8.5%	70.8µM*	-15.6%	?
CCN(C(=O)Nc1cn(CC(C)C)c(=O)c2ccccc12)c1cc(C)ccc1C	6.3%[57.1 µM]	-4.2%	·	-5.2%[59 µM]	·	-16.8%
CS(=O)(=O)c1cnc2c(S(=O)(=O)c3ccccc3)cnn2c1N	-25.0%	1.2%	-7.1%	?	8.1%	28.2µM*
COc1ccnc(CS(=O)c2nc3cc(C(O)(F)F)ccc3[nH]2)c1OC (stereo not given)	-0.6%	21.5%	2.2%	20µM*	-6.2%	79.4µM*
S=C(c1ccc(-c2ccc(Cl)cc2)o1)N1CCCCC1	28.2µM*	?	-18.0%	12.6µM*	20µM*	22.4µM*
CCN1CCN(C(=O)c2ccc3c(c2)c(C)c(C)n3Cc2ccccc2)CC1	?	?	-2.4%	35.5µM*	2.7%	?
NC(=NCc1ccc2c(c1)OCO2)NC(=O)c1ccccc1	39.8µM*	-21.8%	-11.9%	?	?	?
CN(C)CCC(=O)c1ccc(Cl)cc1	-2.6%	17.5%	4.23µM*	6.31µM*	-3.5%	-7.9%[57.1 µM]
Cc1cccc(NC(=O)c2sc(-n3nc(C)c(CCC(C)C)c3C)nc2C)c1C	-2.9%	55.9%	·	-2.0%[59 µM]	·	12.3%
SMILES	BAZ2B inh	HP1b chromo inh	PLK1 PBD inh	G9a inh	Sfp PPTase inh	JMJD2A Tudor
CCN(CC(=O)Nc1cccc(F)c1)CC(=O)Nc1ccc2c(c1)OCCO2	·	·	-13.4%	·	·	·
CCOC(=O)N1CCN(c2c(NCCN(C)Cc3ccccc3)c(=O)c2=O)CC1	-3.1%	37.1%	6.2%	56.2µM*	6.9%	-6.9%
CCCn1nc(C(=O)NNC(=O)Cc2ccc(S(=O)(=O)N3CCOCC3)s2)c2ccccc2c1=O	27.0%	23.4%	-7.3%	3.9%	·	-8.2%
COc1ccc(Nc2nc(-c3c[nH]c4ccccc34)cs2)cc1	44.7µM*	18.9%	-3.5%	?	-22.0%	-2.8%
O=C(Nc1ccccc1)c1ccc(-c2ccccc2Cl)o1	-3.5%	24.6%	-15.0%	50.1µM*	10.9%	8.5%
CCn1c(SCC(=O)O)nnc1-c1cccnc1	1.7%	43.3%	-0.7%	5.5%	4.9%	-0.3%
COc1ccc(-c2sc3ccc(N4CCOCC4)cc3c2C#Cc2ccsc2)cc1	·	160.6%	-7.8%	·	·	18.6%
COCCN=c1scc(-c2cc(OC)c(OC)c(OC)c2)n1/N=C/c1c(C)[nH]c2ccccc12	11.2µM*	?	28.3%	?	-2.9%	20µM*
O=C(c1ccco1)N1CCC2(CCN(Cc3cc(C(F)(F)F)cc(C(F)(F)F)c3)CC2)CC1	·	·	·	1.7%[12.7 µM]	-0.4%	·
Cc1nnc(N2CCCC(C(=O)Nc3cccc(C(F)(F)F)c3)C2)c2nn(-c3ccccc3)c(C)c12 (stereo not given)	1.7%	20.2%	·	-25.9%[59 µM]	·	-5.4%
COc1ccccc1CNC(=O)CCC1N=C2c3ccccc3N=C(SCC(=O)NCCc3ccc(OC)c(OC)c3)N2C1=O (stereo not given)	-36.0%	5.5%	·	25.6%[59 µM]	·	-15.7%
Cc1cn(CCC(=O)Nc2ccc(N3CCOCC3)cc2)c2ccccc12	?	-9.7%	-14.9%	44.7µM*	-2.8%	?
CCc1cccc(C)c1NC(=O)c1cc(CN2CCCC2)on1	-2.8%	-4.4%	·	2.3%[59 µM]	·	-21.7%
Cc1cc(C(=O)OC(C)C(=O)Nc2nc(-c3ccccc3)cs2)c(C)o1 (stereo not given)	-28.1%	1.6%	-3.4%	-4.1%[12.7 µM]	2.5%	-26.2%
COCCNCC#CCOc1ccc(OC)cc1	50.1µM*	?	2.3%	?	-4.9%	7.94µM*
COc1ccc2[nH]cc(CCNc3ncncc3-c3ccc(N(C)C)cc3)c2c1	·	·	·	·	-13.7%	·
CCCSCC(=O)Nc1ncc2c(n1)-c1ccccc1CC2	56.2µM*	23.3%	?	8.91µM*	-11.2%	?
CN1CCN(c2ncc3ncc(=O)n(Cc4cccs4)c3n2)CC1	·	·	·	-4.1%[12.7 µM]	8.8%	·
CCOc1ccccc1NC(=O)CN1C(=O)C(=O)N(Cc2ccco2)C1=O	-23.6%	50.8%	-13.5%	-3.9%	11.1%	-16.8%
Nc1nnc(SCC(=O)NNC(=O)c2ccc(Cl)cc2)s1	-1.3%	23.4%	-16.0%	8.91µM*	·	-16.9%
